Source: PubChem BioAssay (NCATS)
Several values for one entry are separate records, joined by “and”; a condition that tells them apart may be missing. Equal entries are not always repeated. Inconclusive results are not listed. Where a call stands in place of a potency, no number is given. A number with no mark means an inactive call. Activity calls are given as the source filed them. Unless noted, calls follow the shape of the dose curve; as a rule, active = well fitted curve in the direction sought with a large enough effect; inconclusive = small, poorly fitted or top-dose-only effect, or another doubt; inactive = no such curve, though single readings can be large; an effect the other way counts as inactive or inconclusive.

How the values were obtained:
[1] = target: Cellular tumor antigen p53 (Homo sapiens) (UniProt P04637); assay: Primary qHTS for small molecule compounds that upregulate eGFP-tagged delta133p53alpha (in N-terminal) cells. (AID 2060322); conditions: NCI-H358 eGFP-delta133p53alpha fluorescence, 24 h; activation: hits give high values; also: nearly all actives have a fitted effect of over 75% in size; also: potency is read from the fitted curve at half-maximal effect;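 as to activation: cells pre-induced with doxycycline then dosed without doxycycline; series mostly up to about 56 µM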
Method in brief: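 NCI-H358 cells pre-induced 24 h with 10 ng/ml doxycycline for eGFP-delta133p53alpha, plated dox-free and exposed 24 h at 37C to titrated compounds. Fixed, Hoechst-stained; gated GFP peak intensity by laser scanning cytometry, normalized to DMSO (0%) and 57.5 uM 5-azacytidine (100%).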

[2] = target: Aldehyde dehydrogenase, mitochondrial (Homo sapiens) (UniProt P05091); assay: qHTS for Inhibitors of the Aldehyde Dehydrogenase Family (ALDH2) Confirmatory screens (AID 2061303; active = well fitted inhibition curve with a large enough effect; title and protocol of this record describe different tests; also: nearly all actives have a fitted effect of over 45% in size)
[3] = qHTS for Inhibitors of the Aldehyde Dehydrogenase Family (ALDH1A2, ALDH1A3, ALDH2, ALDH3A1) (AID 2061307); also: nearly all actives have a fitted effect of over 50% in size
[4] = target: Aldehyde dehydrogenase, mitochondrial (Homo sapiens) (UniProt P05091); assay: qHTS for Inhibitors of the Aldehyde Dehydrogenase Family (ALDH2) Primary screen (AID 2061308); also: nearly all actives have a fitted effect of over 55% in size; also: potency is read from the fitted curve at half-maximal effect
[5] = target: Retinaldehyde dehydrogenase 3 (Homo sapiens) (UniProt P47895); assay: qHTS for Inhibitors of the Aldehyde Dehydrogenase Family (ALDH1A3) Confirmatory screens (AID 2061311); also: nearly all actives have a fitted effect of over 60% in size; also: potency is read from the fitted curve at half-maximal effect
[6] = target: Retinaldehyde dehydrogenase 3 (Homo sapiens) (UniProt P47895); assay: qHTS for Inhibitors of the Aldehyde Dehydrogenase Family (ALDH1A3) Validation screen (AID 2061312); also: potency is read from the fitted curve at half-maximal effect; nearly all actives have a fitted effect of over 45% in size
[7] = target: Retinal dehydrogenase 2 (Homo sapiens) (UniProt O94788); assay: qHTS for Inhibitors of the Aldehyde Dehydrogenase Family (ALDH1A2) Confirmation screens (AID 2061314); also: nearly all actives have a fitted effect of over 65% in size
[8] = BET inhibitor-based combinations targeting novel dependencies in MECOM-rearranged (r) AML: SET-2 cell line (AID 2202231); conditions: SET-2 AML cells viability, CellTiter-Glo luminescence, 48 h; viability: hits give low values, concentration not given here; also: nearly all actives have a fitted effect of over 35% in size; also: potency is read from the fitted curve at half-maximal effect
Method in brief: (§1)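 AML cell lines seeded at 500 cells/well, treated with 11-point dose curves for 48 h. Viability by CellTiter-Glo luminescence, normalised to DMSO and empty wells; activity expressed as AUC and per-cell-line Z-transformed AUC.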

[9] = BET inhibitor-based combinations targeting novel dependencies in MECOM-rearranged (r) AML: OCI-AML3 cell line (AID 2202232); conditions: Potency: OCI-AML3 viability; also: series mostly up to about 46 µM; nearly all actives have a fitted effect of over 35% in size
Method in brief: as §1

[10] = BET inhibitor-based combinations targeting novel dependencies in MECOM-rearranged (r) AML: HNT-34 cell line (AID 2202234); also: nearly all actives have a fitted effect of over 35% in size; also: potency is read from the fitted curve at half-maximal effect
Method in brief: (§2)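 Cells at 500/well were exposed for 48 hr to MIPE v5.0 drugs as 11-point dose curves. Viability was read by CellTiter-Glo luminescence and normalized to DMSO and empty-well controls. Activity was expressed as AUC and per-cell-line Z-AUC.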

[11] = BET inhibitor-based combinations targeting novel dependencies in MECOM-rearranged (r) AML: UCSD-AML1 cell line (AID 2202235); also: nearly all actives have a fitted effect of over 40% in size; also: potency is read from the fitted curve at half-maximal effect
Method in brief: as §2

[12] = BET inhibitor-based combinations targeting novel dependencies in MECOM-rearranged (r) AML: AML-194 cell line (AID 2202237; also: nearly all actives have a fitted effect of over 40% in size)
Method in brief: as §1

[13] = target: Retinaldehyde dehydrogenase 3 (Homo sapiens) (UniProt P47895); assay: qHTS for Inhibitors of the Aldehyde Dehydrogenase Family (ALDH1A3) Primary screen (AID 2061315); also: potency is read from the fitted curve at half-maximal effect
[14] = target: Aldehyde dehydrogenase 1A1 (Homo sapiens) (UniProt P00352); assay: qHTS for Inhibitors of the Aldehyde Dehydrogenase Family (ALDH1A1) Confirmatory screens (AID 2061316); also: nearly all actives have a fitted effect of over 65% in size
[15] = BET inhibitor-based combinations targeting novel dependencies in MECOM-rearranged (r) AML: MV-4-11 cell line (AID 2202233); also: nearly all actives have a fitted effect of over 45% in size
Method in brief: as §2

Sequence of Cellular tumor antigen p53 (Homo sapiens) (P04637 whole entry, looked up): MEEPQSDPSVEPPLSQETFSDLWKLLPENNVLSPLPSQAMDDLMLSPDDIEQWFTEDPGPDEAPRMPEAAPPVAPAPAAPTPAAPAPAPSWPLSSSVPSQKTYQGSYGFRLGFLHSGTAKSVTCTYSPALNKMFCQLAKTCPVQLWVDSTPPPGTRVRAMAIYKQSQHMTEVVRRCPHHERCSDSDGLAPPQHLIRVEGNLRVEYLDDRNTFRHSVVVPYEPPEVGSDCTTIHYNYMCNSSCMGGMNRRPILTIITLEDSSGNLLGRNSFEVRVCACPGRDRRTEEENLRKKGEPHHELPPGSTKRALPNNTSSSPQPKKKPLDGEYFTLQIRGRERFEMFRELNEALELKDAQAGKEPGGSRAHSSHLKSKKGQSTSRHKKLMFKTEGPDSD

Structure (SMILES)	activation [1]	Potency [2]	Potency [3]	Potency [4]	Potency [5]	Potency [6]	Potency [7]	Potency [8]	Potency [9]	Potency [10]	Potency [11]	Potency [12]	Potency [1]	Potency [13]	Potency [14]	viability [8] [%]	Potency [15]
NCc1ccc(OCCCc2sc(-c3ccc4c(c3)/C(=N/Nc3nc5ccccc5s3)CCC4)nc2C(=O)O)cc1	7.64%	inactive	inactive	31.6 µM (active)	14.2 µM (active)	7.08 µM (active)	inactive	0.332 µM (active)	inactive	0.166 µM (active)	0.209 µM (active)	inactive	–	–	–	–	–
C=C1C(=O)O[C@H]2C[C@@H](C)[C@@H]3CCC(=O)[C@@]3(C)C[C@H]12	–	inactive	20.1 µM (active)	inactive	14.2 µM (active)	–	inactive	–	–	–	–	–	10.7 µM (active)	inactive	inactive	–	–
C=CC(=O)N1CCCN(c2cc(NCCC(=O)O)nc(-c3ccccn3)n2)CC1	9.67%	inactive	inactive	inactive	inactive	–	–	–	–	–	–	–	–	inactive	–	–	–
COC(=O)N1CC2(CC2)C[C@H](C(=O)NO)[C@H]1C(=O)N1CCN(c2ccccc2)CC1	12.6%	inactive	inactive	inactive	inactive	–	inactive	–	–	inactive	–	inactive	–	–	inactive	112	inactive
CC(O)(C#Cc1ccc2c(c1)N(c1nc(N)ncc1Cl)CC2)c1nccs1 (stereo not given)	-1.22%	inactive	inactive	inactive	inactive	–	inactive	–	–	–	inactive	–	–	inactive	–	–	–
Fc1ccc(-c2nc(C3CCNCC3)sc2-c2ccnc(NC3CC3)n2)cc1	–	inactive	inactive	inactive	inactive	–	inactive	–	–	–	–	–	26.9 µM (active)	inactive	inactive	–	–
N[C@@]1(C(=O)O)CC[C@H]2[C@H](C(=O)O)[C@H]21	-12.3%	inactive	inactive	inactive	inactive	–	inactive	–	–	–	–	–	–	inactive	inactive	–	–
O=C(O)c1cccc(-c2noc(-c3ccccc3F)n2)c1	19.2% and 2.33% and 1.9%	inactive	0.302 µM (active)	inactive	0.159 µM (active)	–	inactive	20.9 µM (active)	–	–	18.6 µM (active)	–	–	0.316 µM (active)	–	–	–
